High-throughput results: PubChem BioAssay, National Center for Advancing Translational Sciences (NCATS)
TDP1 cell CPT = qHTS for Inhibitors of human tyrosyl-DNA phosphodiesterase 1 (TDP1): qHTS in cells in presence of CPT; hit rate 12% among 420,000; Potency, µM (series often up to 46.2 µM), for inactives: at the top dose activity change, negative = growth inhibition, usual class: inhibitors; chicken DT40 Tdp1-/-;hTDP1 cells + 20 nM CPT, ATP luminescence, 48 h; AID 686979, 2013; further: potency means the concentration at half of the fitted maximal effect; nearly all actives have a fitted effect of over 55% in size
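Cell growth measured by CellTiter-Glo luminescence after a minimum 48 h, 37 C compound exposure with 20 nM CPT in Tdp1-knockout DT40 cells stably expressing hTDP1, seeded 400/well; qHTS titration format.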
ALOX12 inh = Primary qHTS assay for inhibitors of human arachidonate 12S-lipoxygenase (ALOX12): Round 2. purified 12hLO, xylenol orange hydroperoxide absorbance. Polyunsaturated fatty acid lipoxygenase ALOX12 (Homo sapiens), P18054. hit rate 1.1% among 580,000. Potency, µM (series often up to 108 µM), inactives show top-dose activity change, negative = inhibition, most hits filed as inhibitors; further: potency means the concentration at half of the fitted maximal effect
Target sequence (P18054 whole entry, looked up): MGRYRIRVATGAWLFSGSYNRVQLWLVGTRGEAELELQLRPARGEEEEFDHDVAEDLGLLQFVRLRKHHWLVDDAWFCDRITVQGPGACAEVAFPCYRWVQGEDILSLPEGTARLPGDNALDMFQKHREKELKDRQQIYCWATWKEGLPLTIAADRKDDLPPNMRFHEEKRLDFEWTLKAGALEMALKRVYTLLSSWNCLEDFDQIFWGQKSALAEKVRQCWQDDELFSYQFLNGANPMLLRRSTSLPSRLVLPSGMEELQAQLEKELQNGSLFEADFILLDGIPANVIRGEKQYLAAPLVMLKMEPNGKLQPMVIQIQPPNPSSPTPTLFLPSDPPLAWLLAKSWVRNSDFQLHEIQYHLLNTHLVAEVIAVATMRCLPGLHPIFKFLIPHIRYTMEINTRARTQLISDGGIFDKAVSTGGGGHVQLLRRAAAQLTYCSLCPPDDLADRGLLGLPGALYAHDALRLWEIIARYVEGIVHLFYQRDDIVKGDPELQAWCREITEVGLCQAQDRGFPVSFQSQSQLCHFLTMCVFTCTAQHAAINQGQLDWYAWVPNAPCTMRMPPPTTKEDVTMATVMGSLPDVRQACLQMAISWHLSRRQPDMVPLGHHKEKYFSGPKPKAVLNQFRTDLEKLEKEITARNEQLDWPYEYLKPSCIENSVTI
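Purified human 12hLO at 150 nM in 25 mM Hepes, 0.01% Triton X-100, pH 7.0, preincubated 15 min at room temperature with compound. Reaction started with 40 uM arachidonic acid, 30 min at room temperature. Hydroperoxide measured by Fe-xylenol orange, 573/405 nm absorbance ratio.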
IL-1B inflam inh = qHTS for Inhibitors of Inflammasome Signaling: IL-1-beta AlphaLISA Primary Screen | THP-1 LPS/ATP IL-1B secretion, AlphaLISA, 16 h; hits give low values | activity change, % at 57.5 µM | hit rate 4.7% among 360,000; in the data active means activity change below about -50%; inconclusive means mostly about -30% to -49%
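THP-1 cells pretreated 1 hr with compounds (up to 57.5 uM final), then stimulated with LPS (250 ng/mL final) plus ATP (1.25 mM final); secreted IL-1B measured by AlphaLISA after 16 hr, decreased signal indicating inhibition.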
HT1080 IDH1KD tx = qHTS for induction of synthetic lethality in tumor cells producing 2HG: qHTS for the HT-1080-IDH1KD cell line; AID 686971, 2013; hit rate 2% among 360,000; Potency, µM (highest dose often 46.1 µM), inactives show at the top dose activity, negative = toxicity, most hits filed as cytotoxic; HT-1080 IDH1 knockdown viability, ATP luminescence, 48 h;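 further: potency means the concentration at half of the fitted maximal effect; 0% = DMSO wells and -100% = cell-free medium wells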
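After a 2 h attachment period, IDH1KD HT-1080 cells took pin-transferred compound for 48 h at 37 °C; ATP-based luminescence after 10 min room-temperature reagent incubation reported viability.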
HT1080NT lethal = qHTS for induction of synthetic lethality in tumor cells producing 2HG: qHTS for the HT-1080-NT fibrosarcoma cell line | HT-1080-NT fibrosarcoma viability, CellTiter-Glo ATP luminescence, 48 h | AID 686970, 2013 | Potency, µM (series often up to 46.1 µM), for inactives: at the top dose activity, negative = less viability, most hits filed as cytotoxic | hit rate 1.6% among 360,000;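 further: NT is the 2HG producing partner of a matched IDH1 knockdown line; potency means the concentration at half of the fitted maximal effect; 0% = DMSO-treated cells and -100% = media-only wells without cells; nearly all actives have a fitted effect of over 55% in size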
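Viability of the 2HG-overproducing fibrosarcoma line after 48 hours of compound exposure at 37 degrees C was determined by luminescence with CellTiter-Glo, and concentration-effect curves were then fitted and categorized.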
DT40 TDP1 no CPT = qHTS for Inhibitors of human tyrosyl-DNA phosphodiesterase 1 (TDP1): qHTS in cells in absence of CPT; DT40 Tdp1-/- hTDP1 cells, no CPT, ATP luminescence, 48 h; Potency, µM (top dose mostly 46.2 µM), for the others: top-dose activity change, negative = growth inhibition, usual class: inhibitors; hit rate 15% among 420,000; AID 686978, 2013; further: potency means the concentration at half of the fitted maximal effect; nearly all actives have a fitted effect of over 55% in size
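Stably hTDP1-transfected Tdp1-null chicken DT40 cells were treated with library compounds minus camptothecin and grown for at least 48 hr at 37 °C, after which cellular ATP was quantified by luminescence.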
* = called active by the depositor; i = inactive; ? = inconclusive; / = not tested or not shown; [ ] = remark or other dose. Shown is part of a subset that was picked to be rich in hits. Unless noted, the call rests on the fitted dose curve; in most records, active means well fitted curve in the direction sought with a large enough effect; inconclusive means small, poorly fitted or top-dose-only effect, or another doubt; inactive means no such curve, though single readings can be large; an effect the other way counts as inactive or inconclusive. Unless noted, on the % scale 0 is the no-effect control and ±100 the full control effect.

SMILES | TDP1 cell CPT | ALOX12 inh | IL-1B inflam inh | HT1080 IDH1KD tx | HT1080NT lethal | DT40 TDP1 no CPT
COC(=O)c1ccc(OC(=O)COc2ccc3oc4c(c3c2)CCCC4)c(OC)c1 | / | -15% | / | / | / | /
C=COCCNC(=S)Nc1ccccc1 | 19% | ? | 12 | 12% | 28% | -3%
COc1ccc([C@H]2/C=C\CN(S(=O)(=O)/C=C/c3ccccc3)[C@@H](C)C(=O)N2Cc2ccc(F)cc2)cc1 | ? | 1% | 12 | 24% | 0% | 21µM*
Cc1ccc(/C(COc2ccc3c(C)c(Cc4ccccc4)c(=O)oc3c2)=N/O)cc1 | / | 7% | / | / | / | /
Cc1ccc(CC(=O)Nc2cc(C(C)(C)C)ccc2O)cc1 | / | -22% | / | / | / | /
Cc1ccc2cc(CN(CC3CCCO3)C(=S)Nc3ccccc3)c(=O)[nH]c2c1 (stereo not drawn) | ? | -9% | ? | ? | ? | 15µM*
Cc1cc(SCc2ccc(Cl)c(Cl)c2)nc2ccc(F)cc12 | / | -13% | / | / | / | /
Cc1nc(SCC(=O)c2cc3ccccc3oc2=O)c(C#N)c(-c2cccs2)c1C(=O)Nc1ccccc1 | 21µM* | 3% | -3 | 9% | 7% | ?
CC1CCN(c2ccc3nnc(CCC(=O)N4CCN(c5ccccc5F)CC4)n3n2)CC1 | 23µM* | -14% | -12 | 13% | 0% | 15µM*
Clc1ccc(C2=Nn3c(nnc3-c3cc(-c4ccccc4)n[nH]3)SC2)cc1 | ? | 10% | 9 | ? | -5% | 18µM*
COc1ccc(C)cc1NC(=O)CN1CCN(c2ccccc2F)CC1 | ? | -25% | -4 | -2%[9.24 µM] | -4% | 13µM*
CC(=O)N1CCN(c2ccc(NC(=O)c3ccco3)cc2Cl)CC1 | -3% | i | -4 | -3% | -4% | 5%
CCOc1ccc(C(=O)Nc2cc(-c3nc4ccccc4[nH]3)ccc2C)cc1[N+](=O)[O-] | ? | ? | -50* | -22% | -22% | ?
CCS(=O)(=O)Nc1cccc(C2=NN(S(=O)(=O)c3ccccc3)C(c3ccccc3C)C2)c1 (stereo not drawn) | / | 4% | / | / | / | /
COC(=O)C1C(=O)C2=C(CC1C)NC(C)=C(C(=O)OCc1ccc(OC)cc1)C2c1ccc(C)o1 (stereo not drawn) | ? | -8% | -21 | -18% | -4% | 10µM*
CCOC(=O)N1CCc2[nH]c3ccc(C)cc3c2C1 | 15µM* | 59% | ? | -23% | ? | 23µM*
Cc1ccc(C(=O)Nc2c(C)cc(C)c3cccnc23)cc1 | ? | 13% | 7 | -5% | 5% | 16µM*
COCC(C)n1c(C)cc(C(=O)Cn2cnc3sccc3c2=O)c1C (stereo not drawn) | / | 14% | / | / | / | /
COc1ccc(C(=O)N2N=C(c3ccccc3)CC2(O)C(F)(F)F)cc1 (stereo not drawn) | -82% | -12% | 4 | -22% | -24% | -16%
CCCN(CCC)S(=O)(=O)c1ccc(C(=O)Nc2nnc(CSC)o2)cc1 | ? | -9% | 86 | ? | ? | ?
COC(=O)/C=C1/SC(=NC(=O)c2ccc(F)cc2)NC1=O | -6% | ? | / | ? | 16% | ?
Cc1ccccc1-n1cnnc1SCC(=O)Nc1ccccc1C(=O)NCCc1ccccc1 | / | -5% | / | / | / | /
COC(=O)Cn1cc(/C=C/c2cc[n+](C)cc2)c2ccccc21 | ? | ? | 15 | 6% | 2% | ?
Clc1ccc(-c2cn3cc(Br)ccc3n2)cc1 | / | -28% | / | / | / | /
Cc1nc2c(-c3ccc(F)cc3)c(C)nn2c(C)c1CCC(=O)Nc1ccccc1 | ? | -7% | -12 | 0% | -16% | ?
SMILES | TDP1 cell CPT | ALOX12 inh | IL-1B inflam inh | HT1080 IDH1KD tx | HT1080NT lethal | DT40 TDP1 no CPT
N#Cc1nc(N2CCOCC2)nc(N2CCOCC2)n1 | 18µM* | ? | -1 | -1% | -1% | 26µM*
O=S(Cc1ccc(Br)cc1)Cc1nnc(SCc2ccc(Cl)cc2)n1-c1ccccc1 (stereo not drawn) | 16µM* | ? | -68* | -22% | -3% | 18µM*
CCCOc1ccccc1C(C)N (stereo not drawn) | / | 55% | / | / | / | /
O=C(c1cc(-c2cccc(Cl)c2)nc2ccccc12)N1CCN(c2ccccn2)CC1 | ? | 0% | i | -13% | -2% | ?
COc1ccc(C(=O)N(CCc2ccccc2)Cc2ccccc2)c(OC)n1 | ? | -2% | -64* | -4% | -20% | ?
CC(C)(C)n1nnnc1C(c1cccs1)N1CCN(c2ccccc2)CC1 (stereo not drawn) | -10% | 0% | -12 | 0% | 2% | ?
COc1cccc(/C=C2\Oc3cc(OS(C)(=O)=O)ccc3C2=O)c1OC | / | -3% | / | / | / | /
O=C(O)/C=C/c1ccccc1Br | / | -17% | / | / | / | /
CS(=O)(=O)c1ccc(C2=C(c3ccccc3)C(=O)OC2)cc1 | -12% | -1% | 6 | 13% | 0% | -8%
CCCCOCCCNC(=O)C[C@@H]1C[C@@]2(C(=O)OCC)CCC=C2N(Cc2ccc3c(c2)OCO3)C1=O | 21µM* | ? | -9 | 0% | -15% | 16µM*
CCOC(=O)C1=C[C@@H](c2ccccc2)N(S(=O)(=O)c2ccc(C)cc2)[C@H]1c1cccc(Cl)c1 | ? | 12% | 12 | 9% | 2% | 23µM*
Cc1cc(-c2nnc3n2N=C(c2ccccc2Br)CS3)n[nH]1 | 7% | ? | / | -6% | -14% | ?
CCN(CC)c1nc(-c2ccccc2)nc2ccccc12 | 15µM* | 0% | ? | -28% | -8% | ?
